# Measured values published in the supplement of paper PMC8253809.
# Tested on: DIPGX7 (H3.3 K27M diffuse intrinsic pontine glioma line)
# Assay: growth inhibition (% activity, log2 RLU normalised to DMSO / staurosporine); higher = more growth inhibition
# Conditions: 33 µM
# Procedure, shortened: (§1)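 The growth-inhibition value is the median over replicates. pHGG cell lines and H9-derived neural stem cells on Geltrex-coated 384-well plates received approved drugs by pin tool at a single final concentration of about 33 μM, in triplicate, for 7 days at 37 °C, 5% CO2. CellTiter-Glo luminescence was log2-transformed and normalised per plate to % activity between solvent and positive control wells.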
row,Structure (SMILES),growth inhibition [%]
1,CNC(=O)c1ccc(N2C(=S)N(c3ccc(C#N)c(C(F)(F)F)c3)C(=O)C2(C)C)cc1F,1.36
2,O=c1oc2cc(O)ccc2s1,6.79
3,CN1CCC(=C2c3ccccc3CC(=O)c3sccc32)CC1,-0.625
4,CC1=C(C(=O)OC(C)C)C(c2cccc([N+](=O)[O-])c2)C(C(=O)OC2CN(C(c3ccccc3)c3ccccc3)C2)=C(N)N1 (stereo not drawn),22.2
5,C[C@H]1C[C@@H]2[C@H]([C@@H](O)C[C@@]3(C)[C@H]2CC[C@]3(O)C(=O)CO)[C@@]2(C)C=CC(=O)C=C12,-1.93
6,C[C@@H]1CC(=O)NN=C1c1ccc(NN=C(C#N)C#N)cc1,1.39
7,Cc1cnc(NC(=O)C2=C(O)c3ccccc3S(=O)(=O)N2C)s1,-0.44
8,CCCCCCCCCCCCCCCC[N+](C)(C)CCN(Cc1ccc(OC)cc1)c1ncccn1,57.6
9,CC(C)OC(=O)OCOP(=O)(CO[C@H](C)Cn1cnc2c(N)ncnc21)OCOC(=O)OC(C)C,0.933
10,C#CCC(Cc1cnc2nc(N)nc(N)c2n1)c1ccc(C(=O)N[C@@H](CCC(=O)O)C(=O)O)cc1 (stereo partly drawn),25
11,CCOC(=O)CCC(=O)O[C@H]1[C@H](O[C@@H]2[C@@H](C)[C@H](O[C@H]3C[C@@](C)(OC)[C@@H](O)[C@H](C)O3)[C@@H](C)C(=O)O[C@H](CC)[C@@](C)(O)[C@H](O)[C@@H](C)C(=O)[C@H](C)C[C@@]2(C)O)O[C@H](C)C[C@@H]1N(C)C,1.67
12,Nc1cc(C(Cl)=C(Cl)Cl)c(S(N)(=O)=O)cc1S(N)(=O)=O,1.7
13,CCCCC(CC)CN=C(N)N=C(N)NCCCCCCNC(N)=NC(N)=NCC(CC)CCCC (stereo not drawn),58.2
14,C[N+](C)(C)CCCCCC[N+](C)(C)C,0.491
15,CC(C)CN(C[C@@H](O)[C@H](Cc1ccccc1)NC(=O)O[C@H]1CO[C@H]2OCC[C@H]21)S(=O)(=O)c1ccc(N)cc1,-0.244
16,NCCc1c[nH]cn1,-1.55
17,c1ccc2c(CC3=NCCN3)cccc2c1,1.78
18,C=CCc1cc(OC)c(O)c(C(=O)NCCO)c1,-1.32
19,COc1cc2/c(=N/c3ccc(Br)cc3F)nc[nH]c2cc1OCC1CCN(C)CC1,4.34
20,Clc1ccc(C(Cn2ccnc2)OCc2csc3c(Cl)cccc23)c(Cl)c1 (stereo not drawn),1.45

row,Structure (SMILES),growth inhibition [%]
1,OCCOCCN1CCN(C2=Nc3ccccc3Sc3ccccc32)CC1,4.12
2,CC(C)(C)c1cc(C(C)(C)C)c(NC(=O)c2c[nH]c3ccccc3c2=O)cc1O,25.1
3,Nc1ccc(/N=N/c2ccccc2)c(N)n1,0.481
4,CC1(C)O[C@@H]2C[C@H]3[C@@H]4CCC5=CC(=O)C=C[C@]5(C)[C@@]4(F)[C@@H](O)C[C@]3(C)[C@]2(C(=O)CO)O1,-0.242
5,C[C@H]1c2cccc(O)c2C(=O)C2=C(O)[C@]3(O)C(=O)C(C(N)=O)=C(O)[C@@H](N(C)C)[C@@H]3[C@@H](O)[C@@H]21,1.55
6,CCc1cc2c(cc1CC)CC(NC[C@H](O)c1ccc(O)c3[nH]c(=O)ccc13)C2,0.341
7,COc1cc2c(cc1O)CC[C@@H]1[C@@H]2CC[C@]2(C)[C@@H](O)CC[C@@H]12,9.77
8,CN(CCOc1ccc(NS(C)(=O)=O)cc1)CCc1ccc(NS(C)(=O)=O)cc1,0.833
9,NC[C@H](O)c1ccc(O)c(O)c1,0.579
10,NC(=O)C(c1ccccc1)(c1ccccc1)[C@@H]1CCN(CCc2ccc3c(c2)CCO3)C1,0.954
11,O=C(O)c1ccc(-n2nc(-c3ccccc3O)nc2-c2ccccc2O)cc1,0.0493
12,CN(C/C=C/c1ccccc1)Cc1cccc2ccccc12,-0.0716
13,CC(C)/N=c1\cc2n(-c3ccc(Cl)cc3)c3ccccc3nc-2cc1Nc1ccc(Cl)cc1,11.1
14,Nc1ccc(C(=O)O)c(O)c1,0.982
15,CN1CCN(CCCN2c3ccccc3Sc3ccc(Cl)cc32)CC1,9.7
16,O=c1ccn([C@@H]2O[C@H](CO)[C@@H](O)[C@H]2O)c(=O)[nH]1,1.57
17,Oc1c(Cl)cc(Cl)c2cccnc12,4.55
18,COC1C(O)CC(=O)OC(C)CC=CC=CC(OC2CCC(N(C)C)C(C)O2)C(C)CC(CC=O)C1OC1OC(C)C(OC2CC(C)(O)C(O)C(C)O2)C(N(C)C)C1O (stereo not drawn),-0.322
19,CC[C@H](C)C[C@H](C)CCCCCCCCC(=O)N[C@H]1C[C@@H](O)[C@@H](NCCN)NC(=O)[C@@H]2[C@@H](O)CCN2C(=O)[C@H]([C@H](O)CCN)NC(=O)[C@H]([C@H](O)[C@@H](O)c2ccc(O)cc2)NC(=O)[C@@H]2C[C@@H](O)CN2C(=O)[C@H]([C@@H](C)O)NC1=O,3.78

# Tested on: DIPGX9 (diffuse intrinsic pontine glioma line)
# Assay: as above
# Conditions: 33 µM
# Procedure, shortened: as §1
row,Structure (SMILES),growth inhibition [%]
1,CNC(=O)c1ccc(N2C(=S)N(c3ccc(C#N)c(C(F)(F)F)c3)C(=O)C2(C)C)cc1F,1.43
2,O=c1oc2cc(O)ccc2s1,1.73
3,CN1CCC(=C2c3ccccc3CC(=O)c3sccc32)CC1,0.0911
4,CC1=C(C(=O)OC(C)C)C(c2cccc([N+](=O)[O-])c2)C(C(=O)OC2CN(C(c3ccccc3)c3ccccc3)C2)=C(N)N1 (stereo not drawn),3.53
5,C[C@H]1C[C@@H]2[C@H]([C@@H](O)C[C@@]3(C)[C@H]2CC[C@]3(O)C(=O)CO)[C@@]2(C)C=CC(=O)C=C12,2.66
6,C[C@@H]1CC(=O)NN=C1c1ccc(NN=C(C#N)C#N)cc1,4.28
7,Cc1cnc(NC(=O)C2=C(O)c3ccccc3S(=O)(=O)N2C)s1,-0.195
8,CCCCCCCCCCCCCCCC[N+](C)(C)CCN(Cc1ccc(OC)cc1)c1ncccn1,55.3
9,CC(C)OC(=O)OCOP(=O)(CO[C@H](C)Cn1cnc2c(N)ncnc21)OCOC(=O)OC(C)C,1.84
10,C#CCC(Cc1cnc2nc(N)nc(N)c2n1)c1ccc(C(=O)N[C@@H](CCC(=O)O)C(=O)O)cc1 (stereo partly drawn),9.98
11,CCOC(=O)CCC(=O)O[C@H]1[C@H](O[C@@H]2[C@@H](C)[C@H](O[C@H]3C[C@@](C)(OC)[C@@H](O)[C@H](C)O3)[C@@H](C)C(=O)O[C@H](CC)[C@@](C)(O)[C@H](O)[C@@H](C)C(=O)[C@H](C)C[C@@]2(C)O)O[C@H](C)C[C@@H]1N(C)C,-1.7
12,Nc1cc(C(Cl)=C(Cl)Cl)c(S(N)(=O)=O)cc1S(N)(=O)=O,0.825
13,CCCCC(CC)CN=C(N)N=C(N)NCCCCCCNC(N)=NC(N)=NCC(CC)CCCC (stereo not drawn),57.3
14,C[N+](C)(C)CCCCCC[N+](C)(C)C,-2.94
15,CC(C)CN(C[C@@H](O)[C@H](Cc1ccccc1)NC(=O)O[C@H]1CO[C@H]2OCC[C@H]21)S(=O)(=O)c1ccc(N)cc1,-0.934
16,NCCc1c[nH]cn1,0.0733
17,c1ccc2c(CC3=NCCN3)cccc2c1,1.2
18,C=CCc1cc(OC)c(O)c(C(=O)NCCO)c1,0.81
19,COc1cc2/c(=N/c3ccc(Br)cc3F)nc[nH]c2cc1OCC1CCN(C)CC1,7.45
20,Clc1ccc(C(Cn2ccnc2)OCc2csc3c(Cl)cccc23)c(Cl)c1 (stereo not drawn),1.99

row,Structure (SMILES),growth inhibition [%]
1,OCCOCCN1CCN(C2=Nc3ccccc3Sc3ccccc32)CC1,1.36
2,CC(C)(C)c1cc(C(C)(C)C)c(NC(=O)c2c[nH]c3ccccc3c2=O)cc1O,8.47
3,Nc1ccc(/N=N/c2ccccc2)c(N)n1,-3.38
4,CC1(C)O[C@@H]2C[C@H]3[C@@H]4CCC5=CC(=O)C=C[C@]5(C)[C@@]4(F)[C@@H](O)C[C@]3(C)[C@]2(C(=O)CO)O1,4.15
5,C[C@H]1c2cccc(O)c2C(=O)C2=C(O)[C@]3(O)C(=O)C(C(N)=O)=C(O)[C@@H](N(C)C)[C@@H]3[C@@H](O)[C@@H]21,1.62
6,CCc1cc2c(cc1CC)CC(NC[C@H](O)c1ccc(O)c3[nH]c(=O)ccc13)C2,-1.43
7,COc1cc2c(cc1O)CC[C@@H]1[C@@H]2CC[C@]2(C)[C@@H](O)CC[C@@H]12,16.5
8,CN(CCOc1ccc(NS(C)(=O)=O)cc1)CCc1ccc(NS(C)(=O)=O)cc1,-2.46
9,NC[C@H](O)c1ccc(O)c(O)c1,1.67
10,NC(=O)C(c1ccccc1)(c1ccccc1)[C@@H]1CCN(CCc2ccc3c(c2)CCO3)C1,1.04
11,O=C(O)c1ccc(-n2nc(-c3ccccc3O)nc2-c2ccccc2O)cc1,-2.68
12,CN(C/C=C/c1ccccc1)Cc1cccc2ccccc12,1.9
13,CC(C)/N=c1\cc2n(-c3ccc(Cl)cc3)c3ccccc3nc-2cc1Nc1ccc(Cl)cc1,5.47
14,Nc1ccc(C(=O)O)c(O)c1,0.745
15,CN1CCN(CCCN2c3ccccc3Sc3ccc(Cl)cc32)CC1,-0.83
16,O=c1ccn([C@@H]2O[C@H](CO)[C@@H](O)[C@H]2O)c(=O)[nH]1,-0.704
17,Oc1c(Cl)cc(Cl)c2cccnc12,5.64
18,COC1C(O)CC(=O)OC(C)CC=CC=CC(OC2CCC(N(C)C)C(C)O2)C(C)CC(CC=O)C1OC1OC(C)C(OC2CC(C)(O)C(O)C(C)O2)C(N(C)C)C1O (stereo not drawn),0.622
19,CC[C@H](C)C[C@H](C)CCCCCCCCC(=O)N[C@H]1C[C@@H](O)[C@@H](NCCN)NC(=O)[C@@H]2[C@@H](O)CCN2C(=O)[C@H]([C@H](O)CCN)NC(=O)[C@H]([C@H](O)[C@@H](O)c2ccc(O)cc2)NC(=O)[C@@H]2C[C@@H](O)CN2C(=O)[C@H]([C@@H](C)O)NC1=O,1.06
